Inconclusive results are not listed. Calls of active or inactive are those of the source. Calls come from the whole dose curve; as a rule, active = well fitted inhibition curve with a large enough effect; inconclusive = small, poorly fitted or top-dose-only effect; inactive = flat fitted curve, though single readings scatter.

Experimental findings from PubChem BioAssay (NCATS) are described below.

What all share (test): qHTS profiling for inhibitors of Plasmodium falciparum proliferation (AID 504749); note: nearly all actives have a fitted effect of over 60% in size
Common to all, as to conditions: P. falciparum in erythrocytes, SYBR Green DNA, 72 h; series mostly up to 28.7 µM
A general note: In qHTS, concentration-response curves come from the screen itself.

One test deals with CP297. In outline:
(§1)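 Three-day growth assay of blood-stage parasites in erythrocytes (0.3% parasitemia, 2.5% hematocrit) at 37 C, 5% CO2, quantified by SYBR Green DNA staining after overnight detergent lysis.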

The subject of the next test is CP305. In outline: as §1
In another test the test system is CP315. In outline: as §1
The next test relates to CP325. The essentials: as §1
The next test deals with CP329. The essentials:
as §1

The subject of a further test is CP335. In outline:
as §1

The next test relates to DFO2036. In outline: as §1
The subject of the next test is DIV14. In outline: as §1
For a further test, the system named is DIV17. In outline:
as §1

The subject of the next test is DIV30. In outline: as §1
The next test concerns Dd2. The essentials: as §1
The test system of a further test is ECU. In outline: as §1
A further test has as its system FAB9. In outline:
as §1

For another test, the system named is GB4. The essentials: as §1
For the next test, the system named is HB3. In outline: as §1
The subject of another test is ICS. The essentials: as §1
In the next test the test system is JCK. In outline: as §1
The next test deals with N140. In outline: as §1
In another test the test system is P93_24. In outline: as §1
The next test has as its system P94_40. The essentials:
as §1
Potency is the fitted concentration of half-maximal effect.

Consider `Clc1cccc(Cl)c1NC1=NCCN1`, for which the Potency result in the test on CP297, in the test with CP305, in the test on CP315, with CP325, with CP335 and with DFO2036 was “inactive” in each case. Moreover, the Potency entry in the test with DIV14, in the test with DIV17, in the test on DIV30, in the test with Dd2, in the test with ECU and in the test with FAB9 was “inactive” each time. The Potency result in the test with GB4, in the test with HB3, with ICS, in the test with JCK, in the test on N140 and in the test on P93_24 was “inactive” each time. The Potency entry with P94_40 is “inactive”. Besides, the result with CP329 was inactive.
In the case of `Cc1ccc(N(CC2=NCCN2)c2cccc(O)c2)cc1`, the Potency result in the test on CP297, with CP305, in the test on CP315, in the test on CP325, in the test on CP335 and in the test on DFO2036 was “inactive” throughout. Further, the Potency result in the test with DIV14, in the test on DIV17, in the test on DIV30, in the test on Dd2, in the test with ECU and with FAB9 was “inactive” in each case. In addition, the Potency entry with GB4, in the test on HB3, with ICS, in the test on JCK, in the test with N140 and with P93_24 was “inactive” in each case. For the same molecule, in the test with P94_40, the Potency result is “inactive”. The call in the test with CP329 was inactive.
Consider `Cc1cn[nH]c1`, for which the Potency result in the test with CP297, with CP305, in the test with CP315, with CP325, in the test with CP335 and in the test on DFO2036 was “inactive” in each case. Also, the Potency result with DIV14, in the test on DIV17, with DIV30, in the test on Dd2, with ECU and with FAB9 was “inactive” in each case. Also, the Potency result with GB4, in the test on HB3, in the test on ICS, with JCK, with N140 and with P93_24 was “inactive” each time. Besides, the Potency entry in the test with P94_40 was “inactive”. Also, the result in the test on CP329 was inactive.
As for `Oc1ccc(C2CNCCc3c2cc(O)c(O)c3Cl)cc1` (centres undefined), the Potency entry in the test with CP297, in the test on CP305, in the test with CP315, in the test on CP325, with CP335 and with DFO2036 was “inactive” in each case. Moreover, the Potency result in the test on DIV14, in the test with DIV17, in the test with DIV30, in the test on Dd2, in the test with ECU and in the test on FAB9 was “inactive” in each case. Also, the Potency result with HB3, in the test with JCK, with N140, with P93_24 and with P94_40 was “inactive” throughout. In addition, the outcome with CP329 was inactive.
Turning to `Cn1cnc([N+](=O)[O-])c1Sc1ncnc2nc[nH]c12`, the Potency result in the test on CP297, in the test on CP305, in the test with CP315, with CP325, with CP335 and in the test with DFO2036 was “inactive” each time. Moreover, the Potency entry with DIV14, in the test on DIV30, in the test with Dd2, in the test with FAB9, with HB3 and with JCK was “inactive” throughout. In addition, the outcome with CP329 was inactive. Further, the Potency in the test with ECU was 8.91 µM (active).
As for `CC(c1cc2ccccc2s1)N(O)C(N)=O` (centres undefined), the Potency entry in the test with CP297, with CP305, in the test on CP325, with CP335, with DFO2036 and in the test with DIV14 was “inactive” each time. Also, the Potency entry in the test on DIV17, in the test with DIV30, with Dd2, in the test with ECU, in the test with FAB9 and with GB4 was “inactive” in each case. Moreover, the Potency entry with HB3, in the test on ICS, with JCK, in the test with N140, in the test on P93_24 and with P94_40 was “inactive” throughout. Besides, the outcome with CP329 was inactive.
In the case of `Cc1c(C)c2c(c(C)c1O)CCC(C)(COc1ccc(CC3SC(=O)NC3=O)cc1)O2` (centres undefined), the Potency result in the test with CP305, in the test with CP315, in the test on CP325, with CP335, in the test on DFO2036 and in the test on FAB9 was “inactive” throughout. Further, the Potency result with HB3 and with JCK was “inactive” in each case. Moreover, the molecule was classed as inactive with CP329. Also, the Potency with DIV14 is 15.1 µM (active); with GB4, 12 µM (active); with P94_40, 10 µM (active).
Consider `NC[C@H](O)c1ccc(O)c(O)c1`, for which the Potency entry with CP297, in the test on CP305, in the test with CP315, in the test with CP325, with CP335 and with DFO2036 was “inactive” each time. For the same molecule, the Potency result with DIV17, in the test with DIV30, in the test with Dd2, in the test with ECU, in the test on FAB9 and in the test with GB4 was “inactive” throughout. The Potency entry in the test with HB3, with ICS, in the test with JCK, with N140, in the test on P93_24 and with P94_40 was “inactive” in each case. Further, the molecule was called inactive in the test on CP329.
`CNC[C@H](O)c1cccc(O)c1`: the Potency entry with CP297, with CP305, in the test on CP325, with DFO2036, in the test with DIV14 and in the test with DIV17 was “inactive” in each case. Moreover, the Potency result with DIV30, in the test with Dd2, in the test on ECU, with FAB9, with GB4 and with HB3 was “inactive” each time. Further, the Potency entry in the test on ICS, in the test on JCK, in the test on N140, in the test on P93_24 and in the test with P94_40 was “inactive” throughout. Moreover, in the test on CP329, the result was inactive.
For `O=C1CCc2cc(OCCCCc3nnnn3C3CCCCC3)ccc2N1`, the Potency entry in the test with CP297, with CP305, with CP315, with CP325, with CP335 and with DIV14 was “inactive” throughout. The Potency result in the test on DIV17, in the test with DIV30, in the test with GB4, with ICS and with JCK was “inactive” each time. Also, in the test on CP329, the molecule was called inactive.
On to `O=NN(CCCl)C(=O)NCCCl`, for which the Potency result in the test on CP297, in the test on CP305, in the test with CP315, in the test on CP325, in the test with DIV14 and in the test on DIV17 was “inactive” throughout. For the same molecule, the Potency entry in the test with DIV30, in the test with Dd2, in the test on ECU, with FAB9, in the test on HB3 and in the test with JCK was “inactive” each time. Besides, the Potency result in the test with N140, in the test with P93_24 and in the test on P94_40 was “inactive” in each case. Moreover, in the test on CP329, the molecule was classed as inactive.
On to `Cc1oncc1C(=O)Nc1ccc(C(F)(F)F)cc1`, for which the Potency result with CP297, in the test on CP305, in the test with CP315, in the test on CP325, with CP335 and in the test on DFO2036 was “inactive” in each case. In addition, the Potency result with DIV14, in the test with DIV30, with Dd2, in the test with ECU, with FAB9 and with JCK was “inactive” throughout. Further, the Potency entry in the test on N140 and in the test on P94_40 was “inactive” throughout. In addition, the result in the test with CP329 was inactive. In addition, in the test on ICS, the Potency was 3.16 µM (active).
